In PubChem BioAssay (NCI):
Compounds without any hit were thinned out: in the full panel of roughly 83,000, 20% have a hit.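 Cell lines were cultured in 96-well plates, exposed to a single compound concentration, and assessed for percent growth 48 hours later.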 The source made the active and inactive calls. The calls were made as follows: active = growth percent below 10; inactive = the rest.

test system: HOP-62 NSCLC; experiment: NCI-60 one-dose screen, 48 h (100 = growth as untreated, 0 = no growth, -100 = all killed); details: 10 µM unless noted

Q: For `CN1CCN(Cc2ccc(NC(=O)c3cncc(C#Cc4cnc5ccc(NCCCO)nn45)c3)cc2C(F)(F)F)CC1`, which growth is on record?
A: -36.8% (active)

Q: For `COC(=O)c1[nH]nc2c1C1(C(=O)N(C)c3ccccc31)C(C#N)=C(N)O2` (stereo not drawn), which growth is on record?
A: 118% (inactive)

Q: How did the growth turn out when `O=C(Cn1cc(-c2ccccc2)nn1)Nc1nc(-c2ccc(Cl)cc2)cs1` was run?
A: 108% (inactive)

Q: For `COc1cc(OC)c(S(N)(=O)=O)cc1C(C)=O`, which growth is on record?
A: 113% (inactive)

Q: For `COc1ccccc1N1CCN(C2=CC(=O)C(C)=C(C)C2=O)CC1`, which growth is on record?
A: 103% (inactive)

Q: For `NC(N)=Nc1ccc(Oc2cccc(Nc3ccc(Br)c(C(F)(F)F)c3)c2)cn1`, which growth is on record?
A: -46.1% (active)

Q: How did the growth turn out when `Cn1ccnc1C(=O)/C=C/c1ccc(CNC(=O)c2ccc(F)cc2)cc1` was run?
A: 41.6% (inactive)

Q: For `Cc1c(Cl)cccc1S(=O)(=O)Nc1ccc2c(c1)C(=O)N(C1CCC(=O)NC1=O)C2=O` (stereo not drawn), which growth is on record?
A: 73.5% (inactive)

Q: `NS(=O)(=O)c1ccc(-n2cc(-c3cccc(NC(=O)c4ccc(N5CCOCC5)c(C(F)(F)F)c4)c3)nn2)cc1` was tested. Which growth did it give?
A: 11.8% (inactive)

Q: `CCc1cccc2c3c(sc12)C(c1ccc(OC)cc1)C(C#N)=C(/N=C/c1ccc(Cl)cc1)O3` (stereo not drawn) was tested. Which growth did it give?
A: 33.8% (inactive)

Q: `Nc1ncc(-c2ccc3ncnc(N4CCc5cc(F)c(F)cc54)c3c2)cn1` was tested. Which growth did it give?
A: 13.4% (inactive)

Q: With `COc1c(N2CC3CCCNC3C2)c(F)cc2c(=O)c(C(=O)N/N=C/c3ccc(Br)cc3)cn(C3CC3)c12` (stereo not drawn) as the compound, how does the growth read?
A: 88.4% (inactive)

Q: `O=C(NNc1nc2cc(F)c(F)cc2n2c(CN3CC4CNCC4C3)ccc12)c1ncccn1` (stereo not drawn) was tested. Which growth did it give?
A: 0.597% (active)

Q: How did the growth turn out when `COc1ccc(/C=C(\C#N)C(=O)N2c3ccccc3Sc3ccc(SC)cc32)cc1F` was run?
A: 97% (inactive)

Q: How did the growth turn out when `Cc1ccc(NC(=O)CNc2cc(C(N)=O)cc(F)c2C)c(Cl)c1` was run?
A: 71.8% (inactive)

Q: With `CNC(=O)c1cc(Oc2ccc3nc(NC(=O)c4cccc(OC(F)(F)F)c4)sc3c2)ccn1` as the compound, how does the growth read?
A: 78.5% (inactive)

Q: For `O=C1CCCC2=C1C(c1c[nH]c3ccc(Br)cc13)Cc1cc(Br)ccc1N2` (stereo not drawn), which growth is on record?
A: 41.2% (inactive)

Q: With `COc1cc2oc(-c3cccc(C(=O)N[C@@H](CC(C)C)C(=O)OC(C)(C)C)c3)cc(=O)c2c(OC)c1OC` as the compound, how does the growth read?
A: 43.4% (inactive)

Q: `NC(N)=Nc1ccc(Nc2cccc(Nc3ccc(Cl)c(C(F)(F)F)c3)c2)cn1` was tested. Which growth did it give?
A: 19.5% (inactive)

Q: For `CC(=O)c1nnn(-c2c(C(=O)n3nc(C)cc3C)sc(=S)n2-c2ccccc2)c1C`, which growth is on record?
A: 107% (inactive)

Q: With `CS(=O)(=O)Nc1cc(-c2ccc3ncc(C#N)c(N[C@H](CO)c4ccccc4)c3c2)cnc1Cl` as the compound, how does the growth read?
A: 46.8% (inactive)

Q: `COc1ccc(C(=O)CSc2nc3c(c(Nc4ccc(S(N)(=O)=O)cc4)n2)CCCC3)cc1` was tested. Which growth did it give?
A: 115% (inactive)

Q: With `CCn1c(SCC(=O)Nc2cccc(C(=O)/C=C/c3ccc(Br)cc3)c2)nc2ccccc2c1=O` as the compound, how does the growth read?
A: 98.8% (inactive)

Q: How did the growth turn out when `N#Cc1c(Nc2ccccc2)nn2c(-c3ccc([N+](=O)[O-])cc3)ccnc12` was run?
A: 109% (inactive)

Q: How did the growth turn out when `O=C(CCn1c[n+](CC(=O)c2ccc(-c3ccccc3)cc2)c2ccccc21)Nc1cccc2cccnc12` was run?
A: 94.4% (inactive)

Q: Which growth does the source give for `COc1ccc(OC)c(-c2nc(SCC(=O)c3ccc(Br)cc3)nc(Nc3ccc(S(N)(=O)=O)cc3)c2C#N)c1` here?
A: 48.4% (inactive)

Q: For `FC(F)(F)c1cc(Nc2cccc(Oc3ccc(NC4=NCCN4)nc3)c2)ccc1Cl`, which growth is on record?
A: -47.9% (active)

Q: For `CCO/C=N/C1=C(C#N)C(c2ccc(OC)cc2)c2sc3c(CC)cccc3c2O1` (stereo not drawn), which growth is on record?
A: 54.8% (inactive)

Q: Which growth does the source give for `COc1ccc2c(c1)c(CC(=O)[Se]CCC#N)c(C)n2C(=O)c1ccc(Cl)cc1` here?
A: -48.1% (active)

Q: For `CN(C)CCN(C)c1ccc2ncc(C#Cc3cncc(C(=O)Nc4ccc(CN5CCN(C)CC5)c(C(F)(F)F)c4)c3)n2n1`, which growth is on record?
A: 33.6% (inactive)

Q: With `NC(=O)c1c(NC(=O)c2ccccc2C(F)(F)F)sc2c1CCC(=O)C2` as the compound, how does the growth read?
A: 93.4% (inactive)

Q: For `NC(N)=Nc1ccc(Oc2cccc(NC(N)=Nc3ccc(I)cc3F)c2)cc1`, which growth is on record?
A: 76.4% (inactive)

Q: How did the growth turn out when `COc1ccc(CCOc2cc3c(cc2OC)CCN(C(=O)NCc2cocn2)C3c2ccc(C)cc2C)cc1` (stereo not drawn) was run?
A: 8.99% (active)

Q: Which growth does the source give for `CC(C)(C)c1ccc(C(=O)Nc2nc3ccc(O)cc3s2)cc1` here?
A: 82.9% (inactive)

Q: For `CC1(C)CC[C@]2(C(=O)N3CCOCC3)CC[C@]3(C)C(=CC[C@@H]4[C@@]5(C)C/C(=C/c6ccccn6)C(=O)C(C)(C)[C@@H]5CC[C@]43C)[C@@H]2C1`, which growth is on record?
A: 78.5% (inactive)

Q: With `CCO/C=N/C1=C(C#N)C(c2ccc(F)cc2)c2sc3c(C)cccc3c2O1` (stereo not drawn) as the compound, how does the growth read?
A: 28.3% (inactive)

Q: For `COc1cc(-c2nc(SC(C)C)n(C(C)C)c(=O)c2C#N)ccc1OCc1ccccc1`, which growth is on record?
A: 79% (inactive)

Q: How did the growth turn out when `CCCCCc1ccc(S(=O)(=O)Nc2cccc(-c3csc(NCCN4CCN(C)CC4)n3)c2)cc1` was run?
A: 89.4% (inactive)
